Where “and” joins values, the source holds several entries; their conditions need not be identical. Equal entries are not always repeated. About 83,000 compounds went through this panel and 20% of them were active in at least one assay; those are over-represented in the sample as a whole.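 Activity criterion: percent growth below 10, measured after cells in 96-well plates were exposed to a single compound concentration for 48 hours.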 Calls of active or inactive are those of the source.
System: MDA-MB-468 breast
Assay: NCI-60 one-dose screen, 48 h (100 = growth as untreated, 0 = no growth, -100 = all killed)
Settings: 10 µM unless noted

Compound	growth
N#Cc1ccc(Cl)cc1	123% (inactive)
COc1ccc(CN2CCN(Cc3ccccc3)CC2)c(O)c1	75.5% (inactive)
C[C@]12CCC(=O)CC1CC[C@@H]1C2CC[C@@]2(C)C1CC[C@@H]2OC(=O)CC[Se][Se]CCC(=O)O[C@H]1CCC2[C@@H]3CCC4CC(=O)CC[C@]4(C)C3CC[C@@]21C (stereo not given in full)	77.5% (inactive)
CCOC(=O)C1C(C=C(C)C)C1(C)C (stereo not given)	107% (inactive)
C#Cc1ccc2c(c1)C(c1ccccc1)=NCC(=O)N2C	20.8% (inactive)
COC(=O)CCC1=C(C)c2cc3[n-]c(cc4nc(cc5[n-]c(cc1n2)c(CCC(=O)OC)c5C)C=C4C)cc3C.[Cd+2]	81.6% (inactive)
CC(=O)OC1C(OC/C2=C/C3[C@@H](C(C)C)CC=C(C)[C@@H]3CC(OC(=O)/C=C/c3cn(C)cn3)[C@]3(C)C=C[C@@]2(O)O3)OCC(O)C1O (stereo not given in full)	-19.2% (active)
CCN1C(=O)C(=C/C=C/c2ccccc2)C(=O)N(CC)C1=O	93.1% (inactive)
CCC[CH2][Sn]([CH2]CCC)([CH2]CCC)[O]C(=O)CC	-88% (active)
Nc1c(F)cc(-c2nc3cc(F)ccc3[se]2)cc1F	-39.8% (active)
Cn1c(O)c(N=O)c(=O)n(C)c1=O	112% (inactive) and 106% (inactive)
O=C(O)c1[nH]c(=O)[nH]c(=O)c1F	107% (inactive)
N[C@@H](CCC(=O)CCl)C(=O)O	102% [20 µM] (inactive)
COC(=O)[C@@H](C)C[C@H](Cc1ccccc1)NC(=O)c1csc([C@@H](C[C@H](C(C)C)N(C)C(=O)[C@@H](NC(=O)[C@H]2CCCCN2C)c2ccc(F)cc2)OC(C)=O)n1	2.95% (active)
O=C(N/N=C\c1ccc(N(CCCl)CCCl)cc1)c1cccc([N+](=O)[O-])c1	68.1% (inactive)
NC(=O)CNc1ccc([As]=[As]c2ccc(NCC(N)=O)cc2)cc1 (stereo not given)	-6.99% (active)
[Cl][Hg][n]1cnc2c(Cl)c(Cl)c(Cl)cc21	115% (inactive)
CNC(=O)Oc1ccc(Cl)cc1SSc1cc(Cl)ccc1OC(=O)NC	85.2% (inactive)
O=C(CBr)Nc1ccccc1	108% (inactive)
Cc1cc(-c2nc3cc(F)ccc3[se]2)cc(F)c1N	-39% (active)

Compound	growth
CNC(=O)O/N=C(/C)c1ccc(Cl)cc1	105% (inactive)
CCCCCN(CCCCC)CC(O)c1ccc(C)c(Cl)c1 (stereo not given)	99.9% (inactive)
CC1(C)C2CCC1(CS(=O)(=O)O)C(=O)C2 (stereo not given)	123% (inactive)
C/C(CC(C)(C)N1CC1)=N\NC(=O)Nc1cccc2ccccc12	-2.46% (active)
Nc1nc([Se])c2ncn(C3OC(CO)C(O)C3O)c2n1 (stereo not given)	83.6% (inactive)
[Cl][Hg][c]1cc(Br)cc(Br)c1	7.71% (active)
O=C1NC2(CCNCC2)Nc2ccccc21	98.8% (inactive)
C=C1[C@@H](C)C2[C@H](Cc3ccccc3)NC(=O)[C@]23[C@H](OC(C)=O)/C=C/[C@@](C)(O)C(=O)[C@@H](C)C/C=C/[C@H]3[C@@H]1O (stereo not given in full)	45.2% (inactive)
CC(C)(C)[Si](C)(C)OC1[C@@H](O[Si](C)(C)C(C)(C)C)[C@@H](CNC(=O)NC(=O)CF)O[C@H]1n1cnc2c(NC(=O)Nc3ccccc3)ncnc21 (stereo not given in full)	90.5% (inactive)
CCC(CC)(c1ccccc1)C(OC(N)=O)c1ccccc1 (stereo not given)	75.8% (inactive)
COC(=O)[C@@H](C)C[C@H](Cc1ccccc1)NC(=O)c1nc([C@@H](C[C@H](C(C)C)N(C)C(=O)[C@@H](NC(=O)[C@H]2CC(=O)CCN2C)C(C)C)OC(C)=O)sc1C(C)C	7.54% (active)
c1ccc([As]=[As]c2ccccc2)cc1 (stereo not given)	-55.7% (active)
C[C@]12CC[C@@H](OC(=O)N(CCCl)N=O)C[C@@H]1CC[C@@H]1[C@@H]2CC[C@]2(C)C(=O)CC[C@@H]12	-31.4% (active)
CCCCCCCCCCCCCCCCCCOc1ccccc1COP(=O)(O)OOCC[N+](C)(C)C	-40.1% (active)
COc1cc(C2CC(=O)Nc3nc(N)[se]c32)cc(OC)c1OC (stereo not given)	99.3% (inactive)
C[C@@H]1C[C@@]2(C)[C@@H](CC[C@@H]3[C@@H]2CC[C@]2(C)C(=O)CC[C@@H]32)CC1=O	95.4% (inactive)
C[C@]12CC[C@H]3[C@@H](C[C@@H]4SC(Nc5ccccc5)=N[C@@]45C/C(=N/O)CC[C@]35C)[C@@H]1CCC2=O	59.9% (inactive)
C/C=C/CC(C)C(O)[C@H](NC(=O)[C@@H]1CCCN1C(=O)C(C)(C)NC(=O)CCCCCCC)C(=O)N[C@@](C)(CC)C(=O)N[C@@H](CCC(N)=O)C(=O)N[C@H](CCC(N)=O)C(=O)NC(C)(C)C(=O)NC(C)(C)C(=O)N[C@@H](CCC(N)=O)C(=O)N[C@H](CC(C)C)C(=O)N[C@H](CO)CC(C)C (stereo not given in full)	106% (inactive) and -55.5% (active)
N#CCCNc1ccccc1	108% (inactive)
O=[N+]([O-])/C=C\c1ccc(Cl)c(Cl)c1	12.4% (inactive)

— PubChem BioAssay (NCI)
